Screening results as filed in PubChem.
Marburg entry inh: inhibitors of Marburg virus binding or cell entry. 300,000 tested, 1.8% active. Marburg virus pseudotyped entry inhibition, cell reporter. Potency, µM (titrated, usually from 37.8 µM), hits mostly inhibitors; calls by dose curve; tested in HEK293 cells
FBPA Giardia inh: inhibitors of Giardia lamblia fructose-1,6-bisphosphate aldolase; A8B2U2; purified Giardia FBPA; Potency, µM (series often up to 59.6 µM), usual class: inhibitors; 290,000 tested, 0.71% active; AID 2451; further: nearly all actives have a fitted effect of over 55% in size
Target sequence (A8B2U2 whole entry, looked up): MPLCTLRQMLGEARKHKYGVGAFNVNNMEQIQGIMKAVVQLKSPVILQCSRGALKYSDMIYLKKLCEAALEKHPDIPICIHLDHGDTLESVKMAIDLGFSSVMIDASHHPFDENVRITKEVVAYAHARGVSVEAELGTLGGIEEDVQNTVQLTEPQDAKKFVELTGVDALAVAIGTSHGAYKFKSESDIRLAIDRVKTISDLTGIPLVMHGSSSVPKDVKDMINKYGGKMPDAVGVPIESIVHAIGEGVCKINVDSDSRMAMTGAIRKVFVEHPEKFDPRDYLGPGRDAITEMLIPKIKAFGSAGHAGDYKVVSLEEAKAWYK
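40 nM FBPA preincubated 10 min at RT with compound (up to 57.5 uM final), then substrate plus GAPDH/TPI/NAD/arsenate coupling and diaphorase/resazurin added. Fluorescence read after 20 min at RT, 525/598 nm.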
LASV entry inh: blocks Lassa virus binding to or entry into cells | Lassa virus pseudotype entry inhibition, cell reporter | Potency, µM (doses to about 37.9 µM), most hits filed as inhibitors | 300,000 tested, 1.2% active | AID 540256; calls by dose curve; tested in HEK293 cells; further: nearly all actives have a fitted effect of over 50% in size
HCMV antiviral: human cytomegalovirus inhibition; HFF cells, HCMV-luciferase reporter, 72 h; stronger effect = lower value; activity change, negative = inhibition, % at 57.5 µM; 410,000 tested, 4.5% active; in the data active means activity change below about -60%; inconclusive means no clear call, values can overlap the other calls; inactive means above about -39%
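Compounds were evaluated in HFFs infected with an HCMV luciferase reporter virus (MOI 1 PFU/cell). Luciferase in lysates collected 72 h post infection served as the replication measure.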
FMDV antiviral: blocks foot and mouth disease virus. FMDV antiviral cell-based qHTS. 410,000 tested, 1.2% active. Potency, µM (doses to about 57.9 µM), most hits filed as inhibitors; calls by dose curve; tested in HEK293T cells; further: read-out not given here; nearly all actives have a fitted effect of over 45% in size
HCV inhibitor: inhibitors of hepatitis C virus infection; Potency, µM (series often up to 41.8 µM), hits mostly inhibitors; 340,000 tested, 3.4% active; Huh7.5.1 HCVcc-Cre infection, luciferase reporter, 44 h
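Seed cells (1,000/well) for 4 h; treat with compound and infect with HCVcc-Cre, moi about 0.5. Incubate 44 h, then detect luciferase activity.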
A number is an active result. Shown are actives, neighbours in structure and some others; about 8.3% of the full set was active somewhere. Unless noted, the call rests on the fitted dose curve; in most records, active means well fitted curve in the direction sought with a large enough effect; inconclusive means small, poorly fitted or top-dose-only effect, or another doubt; inactive means no such curve, though single readings can be large; an effect the other way counts as inactive or inconclusive.

O=C(NNC(=O)c1cccc(O)c1)Nc1ccc([N+](=O)[O-])cc1 was read as Marburg entry inh inactive, FBPA Giardia inh inactive, LASV entry inh inactive, HCMV antiviral -96.5, FMDV antiviral inactive and HCV inhibitor inactive.
Cc1cc(OCCNCCO)cc(C)c1Cl was read as Marburg entry inh inconclusive, FBPA Giardia inh inactive, LASV entry inh inactive, HCMV antiviral inactive, FMDV antiviral inactive and HCV inhibitor inconclusive.
For O=C(NC(=S)Nc1nc(-c2ccccc2)cs1)c1cccnc1 the results were Marburg entry inh inactive, FBPA Giardia inh inactive, LASV entry inh inactive, HCMV antiviral inactive, FMDV antiviral inactive and HCV inhibitor inactive.
For CCOC(=O)c1c2ccc(OCC(=O)N/N=C/c3ccc(Cl)cc3)cc2n2ccccc12 the results were Marburg entry inh inactive, FBPA Giardia inh inactive and HCMV antiviral inactive.
CO[C@H]1[C@H](NC(=O)c2ccco2)c2ccccc2C12CCN(Cc1cnn(-c3ccccc3)c1)CC2 was read as FMDV antiviral inactive.
`COc1ccc(N(C(=O)c2snc(C(N)=O)c2N)C(C(=O)NC2CCCC2)c2ccc(F)cc2)c(OC)c1` (stereo unspecified) gave Marburg entry inh inconclusive, FBPA Giardia inh inactive, LASV entry inh inactive, HCMV antiviral inactive, FMDV antiviral inactive and HCV inhibitor 11µM.
Cn1c(=O)c2c(ncn2Cc2ccc(Cl)c(Cl)c2)n(C)c1=O was read as Marburg entry inh inconclusive, FBPA Giardia inh inactive, LASV entry inh inactive, HCMV antiviral -70, FMDV antiviral inconclusive and HCV inhibitor inconclusive.
For CCOC(=O)C1CCC(CN(Cc2cccc(Br)c2)S(=O)(=O)c2ccc(C)cc2)CC1 (stereo unspecified) the results were LASV entry inh inactive, HCMV antiviral inactive and FMDV antiviral inactive.
Screening Cc1nc(Nc2ccncc2)c2oc3ccccc3c2n1 returned Marburg entry inh inconclusive, FBPA Giardia inh inactive, LASV entry inh inactive, HCMV antiviral -98, FMDV antiviral inconclusive and HCV inhibitor 8.9µM.
Screening Cc1occc1C(=O)N/N=C/c1ccc(OCc2ccccc2)cc1 returned FBPA Giardia inh inactive, HCMV antiviral inactive, FMDV antiviral inactive and HCV inhibitor inconclusive.
`CCOc1ccc(CN2CCOc3ccc(C(O)c4cccnc4)cc3C2)cc1` (stereo unspecified) gave FMDV antiviral inactive.
`COc1ccc(CCNC(=O)CCCN2C(=O)c3ccccc3C2=O)cc1` gave Marburg entry inh inactive, FBPA Giardia inh inactive, LASV entry inh inactive, HCMV antiviral -81, FMDV antiviral inactive and HCV inhibitor inactive.
Cc1c(CNC2CCC(C)CC2)c(C(=O)O)c(C)n1Cc1ccc(Cl)cc1 (stereo unspecified) was read as Marburg entry inh inactive, LASV entry inh inactive, HCMV antiviral inactive and FMDV antiviral inactive.
COc1cccc(OC)c1OCC(=O)Nc1ccc(S(=O)(=O)N2CCCC2)cc1 was read as HCMV antiviral inactive, FMDV antiviral 25.1µM and HCV inhibitor 8.91µM.
`N#Cc1ccccc1/C=N/Nc1nc(-c2ccccc2)c2cc(Cl)ccc2n1` gave Marburg entry inh inconclusive, FBPA Giardia inh inactive, LASV entry inh inactive, HCMV antiviral inconclusive, FMDV antiviral inconclusive and HCV inhibitor inconclusive.
For Cc1cc(Cl)c(S(N)(=O)=O)cc1OCC(=O)NC1CCCCC1 the results were Marburg entry inh inconclusive, FBPA Giardia inh inactive, LASV entry inh inactive, HCMV antiviral inactive, FMDV antiviral inactive and HCV inhibitor inactive.
For Cc1ccc(S(=O)(=O)NCCC(=O)NNC(=O)c2ccccc2O)cc1C the results were Marburg entry inh inactive, LASV entry inh inactive, HCMV antiviral inactive, FMDV antiviral inactive and HCV inhibitor 3.16µM.
`Cc1ccc(N(C)S(=O)(=O)c2cccc(C(=O)Nc3ccc(N4CCOCC4)cc3)c2)cc1` gave HCMV antiviral inconclusive, FMDV antiviral 25.1µM and HCV inhibitor 6.31µM.
Screening CCCn1c(-c2ccc(F)cc2)nc2c(NC(C)CN(C)C)nc(C)nc21 (stereo unspecified) returned FBPA Giardia inh inactive.
CCCCOC(=O)NC1CCc2cc(OC)c(OC)c(OC)c2-c2ccc(SC)c(=O)cc21 (stereo unspecified) was read as Marburg entry inh inconclusive, LASV entry inh inconclusive, HCMV antiviral -79.8, FMDV antiviral inactive and HCV inhibitor inactive.
Screening CC(=O)c1cccc(N(C(=O)CNC(=O)c2ccco2)C(C(=O)NC2CCCC2)c2ccc(C)o2)c1 (stereo unspecified) returned Marburg entry inh inactive, FBPA Giardia inh inactive, LASV entry inh inactive, HCMV antiviral inactive, FMDV antiviral 1.8µM and HCV inhibitor inactive.
For C[C@H](NC(=O)c1ccccc1)C(=O)N1CCN(Cc2ccc3c(c2)OCO3)CC1 the results were HCMV antiviral inactive, FMDV antiviral inactive and HCV inhibitor inactive.
CCN(CC)CCNC(=O)c1cc2c(=O)[nH]c3ccc(C)cc3c2s1 was read as Marburg entry inh inactive, LASV entry inh inactive, HCMV antiviral inactive and FMDV antiviral inactive.
CCCCOC(=O)/C=C/c1ccc(OC(=O)OC)c(OC(=O)OC)c1 was read as Marburg entry inh 11µM, FBPA Giardia inh inactive, LASV entry inh inconclusive, HCMV antiviral inactive, FMDV antiviral inactive and HCV inhibitor inconclusive.
`CCOc1ccccc1NC(=O)C(C)Sc1cc(-c2ccccc2)nc(C)n1` (stereo unspecified) gave Marburg entry inh inactive, LASV entry inh inactive, HCMV antiviral inactive and FMDV antiviral inactive.
`NC(=O)CSCc1cccc(Br)c1` gave Marburg entry inh inactive, FBPA Giardia inh inactive, LASV entry inh inactive, HCMV antiviral inactive, FMDV antiviral inactive and HCV inhibitor inactive.
`COc1ccc(S(=O)(=O)NCC(c2ccc3c(c2)OCO3)N2CCN(C)CC2)cc1OC` (stereo unspecified) gave Marburg entry inh inactive, LASV entry inh inactive, HCMV antiviral inactive, FMDV antiviral inactive and HCV inhibitor inactive.
`CC12Cc3cnoc3C=C1CCC1C2CCC2(C)C1CCC2(C)O` (stereo unspecified) gave Marburg entry inh inactive, LASV entry inh inconclusive, HCMV antiviral inactive, FMDV antiviral 35µM and HCV inhibitor inconclusive.
Screening Nc1ccc(C(=O)NN2C(=O)[C@H](Cl)C2c2ccc(Cl)cc2)cc1 (stereo partly specified) returned Marburg entry inh 8.91µM, LASV entry inh 11.2µM, HCMV antiviral inactive, FMDV antiviral inconclusive and HCV inhibitor 10µM.
`Cc1nc2cncnc2n(C2CC2)c1=O` gave FBPA Giardia inh inactive and FMDV antiviral inactive.
CCOc1ccc(S(=O)(=O)NCC(c2ccc3c(c2)OCO3)N2CCN(C)CC2)cc1 (stereo unspecified) was read as Marburg entry inh 7.9µM, LASV entry inh inconclusive, HCMV antiviral inactive, FMDV antiviral inactive and HCV inhibitor inconclusive.
Screening O=S(=O)(Nc1ccc(N2CCCCC2)cc1)c1ccc(F)cc1F returned Marburg entry inh inactive, FBPA Giardia inh inactive, LASV entry inh inactive, HCMV antiviral -60.5, FMDV antiviral inactive and HCV inhibitor inconclusive.
`O=C(Nc1cccc(F)c1)N1CC[C@@]2(CCCN(C(=O)c3csnn3)C2)C1` gave FBPA Giardia inh inactive and FMDV antiviral inactive.
